{"source": "PubChem BioAssay AID1490", "about": "(National Center for Advancing Translational Sciences (NCATS), 2009)", "note": "Several values for one entry are separate records, joined by “and”; a condition that tells them apart may be missing. Identical values can stand only once. Among all 310,000 compounds or so, about 11,000 (3.5%) were called active. Not shown: some 4% with an inconclusive outcome. The sample as a whole holds a higher share of actives than the screen did. A structure can be active in one record and inactive in another. A number with no mark means an inactive call. The call rests on the fitted dose curve; in most records, active means well fitted inhibition curve with a large enough effect; inconclusive means small, poorly fitted or top-dose-only effect, or another doubt; inactive means no such curve, though single readings can be large or run the other way. Potency means the concentration at half of the fitted maximal effect.", "data": [{"molecular_target": "4'-phosphopantetheinyl transferase ffp (Bacillus subtilis) (UniProt Q9F4F7)", "test": "qHTS Assay for Inhibitors of Bacillus subtilis Sfp phosphopantetheinyl transferase (PPTase);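 further: the enzyme is Sfp with the accession as filed and its product quenches rhodamine fluorescence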;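 on largest response in the series, negative = inhibition: 0% = enzyme reaction without inhibitor and -100% = no enzyme wells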", "conditions": "Biochemical Sfp PPTase activity", "method_in_brief": "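Buffer: 50 mM Hepes-Na pH 7.6, 10 mM MgCl2, 0.01% Nonidet P-40, 0.01% BSA. Enzyme 15 nM, pre-exposed to compound 15 min; substrates then added and fluorescence change tracked over 30 min.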", "units": {"largest response in the series, negative = inhibition": "%"}, "values": [{"compound": "COc1cccc(N2C(=O)NC(=O)/C(=C\\c3ccc([N+](=O)[O-])s3)C2=O)c1", "Potency": "31.6 µM (active)"}, {"compound": "C=CCSSCC=C", "largest response in the series, negative = inhibition": -26.6}, {"compound": "NC[C@H](O)c1ccc(O)cc1", "largest response in the series, negative = inhibition": 5.47}, {"compound": "CC(c1ccccc1)(c1ccccc1)c1ccncc1", "largest response in the series, negative = inhibition": 5}, {"compound": "CN1CCN(C(=S)SCC(=O)Nc2ccc(Cl)cc2C(=O)c2ccccc2)CC1", "largest response in the series, negative = inhibition": -8.26}, {"compound": "CNC(=O)Nc1ccc(C(O)(C(=O)OC)C(F)(F)F)cc1", "note": "(stereo not given)", "largest response in the series, negative = inhibition": 6.69}, {"compound": "CN1CCC(N(C)Cc2cccnc2)CC1", "Potency": "89.1 µM (active)"}, {"compound": "Cc1cccc([C@H](C)c2cnc[nH]2)c1C", "largest response in the series, negative = inhibition": 9.27}, {"compound": "CC[N+](C)(CC)CCC[n+]1c(-c2ccccc2)c2cc(N)ccc2c2ccc(N)cc21", "Potency": "28.2 µM (active) and 50.1 µM (active)"}, {"compound": "Cc1ccc(N(C)C(=O)Oc2cccc3ccc(C)nc23)cc1", "largest response in the series, negative = inhibition": 4.73}, {"compound": "CC(C)(Cc1c[nH]c2ccc(Cl)cc12)NCCOc1ccccc1OCC1CC1", "Potency": "35.5 µM (active)", "largest response in the series, negative = inhibition": -25.3}, {"compound": "CC(=O)c1c(O)n(C2CCCCCC2)c(=O)[nH]c1=O", "largest response in the series, negative = inhibition": 6.22}, {"compound": "O=C1NC(=O)N(c2ccccc2)C(=O)/C1=C/c1ccc([N+](=O)[O-])s1", "Potency": "35.5 µM (active)"}, {"compound": "C[C@@]12CCC3C(CC[C@@H]4CC(O)CC[C@@]34C)C1CCC2O", "note": "(stereo not given in full)", "largest response in the series, negative = inhibition": 7.22}, {"compound": "COC1=C[C@]23CCCN2CCc2cc4c(cc2[C@@H]3[C@@H]1O)OCO4", "largest response in the series, negative = inhibition": 1.35}, {"compound": "COc1ccccc1-c1[se]c2ccccc2c1I", "largest response in the series, negative = inhibition": -3.36}, {"compound": "Cc1cc(C=C2C(=O)NC(=O)NC2=O)c(C)n1-c1ccncc1", "Potency": "56.2 µM (active)"}, {"compound": "c1ccc(CN2CC[C@@]3(CCCNC3)C2)cc1", "largest response in the series, negative = inhibition": 1.98}, {"compound": "Cc1ccc(-n2c(C)cc(/C=C3\\C(=O)NC(=O)N(C)C3=O)c2C)cc1C", "largest response in the series, negative = inhibition": -19.1}, {"compound": "C[C@@]12CC[C@H]3[C@@H](CC[C@]4(O)C[C@H](O)CC[C@@]34C=O)[C@]1(O)CC[C@@H]2C1=CC(=O)OC1", "largest response in the series, negative = inhibition": 17.6}, {"compound": "CN(C)C1C(=O)C(C(N)=O)=C(O)[C@@]2(O)C(=O)C3=C(O)c4c(O)cccc4[C@@](C)(O)C3C[C@@H]12", "note": "(stereo not given in full)", "largest response in the series, negative = inhibition": -32.6}, {"compound": "CCOC(=O)C(O)(c1ccc(NC(=O)c2ccco2)c(OC)c1)C(F)(F)F", "note": "(stereo not given)", "largest response in the series, negative = inhibition": 3.62}, {"compound": "COC1CC(OC2CC[C@@]3(C=O)C4CC[C@]5(C)C(C6=CC(=O)OC6)CC[C@@]5(O)C4CC[C@]3(O)C2)OC(C)C1O", "note": "(stereo not given in full)", "largest response in the series, negative = inhibition": 2.96}, {"compound": "CNC(C)[C@@H](O)c1ccccc1", "note": "(stereo not given in full)", "largest response in the series, negative = inhibition": 20.7}, {"compound": "Cc1cccc(-n2c(C)nc3cc(C(=O)N4CCC5(CC4)OCCO5)ccc32)c1", "largest response in the series, negative = inhibition": 8.78}, {"compound": "CN(C)CC1Oc2ccccc2OC1(O)c1ccccc1", "note": "(stereo not given)", "Potency": "39.8 µM (active)"}, {"compound": "Cc1ccc(-n2c(O)c(C=NCC3CCCO3)c(=O)[nH]c2=O)c(C)c1", "note": "(stereo not given)", "largest response in the series, negative = inhibition": -4.95}, {"compound": "COc1ccc(CCn2c(O)c(C=NCCCn3ccnc3)c(=O)[nH]c2=O)cc1OC", "largest response in the series, negative = inhibition": 15.8}, {"compound": "c1ccc(N2CC[C@@]3(CCCNC3)C2)nc1", "largest response in the series, negative = inhibition": -23.5}, {"compound": "C1CC[C@H]([C@@]23C[C@H](C[C@H]4CCCN[C@H]42)[C@@H]2CCCCN2C3)NC1", "largest response in the series, negative = inhibition": 15.7}, {"compound": "CCC(C)C(=O)O[C@@H]1C[C@@]2(C)C(c3ccoc3)OC(=O)CC23OC2(C)O[C@@]14[C@@]1(C)C(CC(=O)OC)C5(C)CC1(O)C(O)(C5OC(=O)C1(C)OC1C)C(OC(C)=O)[C@@]34O2", "note": "(stereo not given in full)", "largest response in the series, negative = inhibition": 3.31}, {"compound": "Cc1ccc(C2CN(C)CC2C(=O)c2ccc(F)cc2)cc1", "note": "(stereo not given)", "largest response in the series, negative = inhibition": 15}, {"compound": "CC(C)(c1ccc(OC[C@@H]2CO2)cc1)c1ccc(OC[C@H]2CO2)cc1", "largest response in the series, negative = inhibition": -26.3}, {"compound": "COC([CH2][Hg])CNC(=O)c1ccccc1OCC(=O)O", "note": "(stereo not given)", "Potency": "0.398 µM (active)"}, {"compound": "O=c1[nH]c(=O)n(-c2ccccc2)c(O)c1C=NC12CN3CN(CN(C3)C1)C2", "largest response in the series, negative = inhibition": -28}, {"compound": "O=C(NC(c1ccc(Cl)cc1)P(=O)(Oc1ccccc1)Oc1ccccc1)OCc1ccccc1", "note": "(stereo not given)", "largest response in the series, negative = inhibition": 19.5}, {"compound": "O=C(O)CCn1cc(C=C2C(=O)NC(=S)NC2=O)c(-c2cccc(Br)c2)n1", "Potency": "25.1 µM (active)"}, {"compound": "COc1cc(C(=S)N2CCOCC2)ccc1O", "largest response in the series, negative = inhibition": 14.2}, {"compound": "CN(C)C[C@H]1CCCC[C@]1(O)c1cccc(O)c1", "largest response in the series, negative = inhibition": 5.94}, {"compound": "COc1ccc(CN2C(=O)NC(=O)/C(=C\\c3ccc(OC)c(OC)c3OC)C2=O)cc1", "Potency": "56.2 µM (active)"}, {"compound": "CC1CCCCN1Cc1cccnc1", "note": "(stereo not given)", "largest response in the series, negative = inhibition": -23.2}, {"compound": "CN(C)CC1CCCCC1OC(=O)c1ccc(Cl)c(Cl)c1", "note": "(stereo not given)", "largest response in the series, negative = inhibition": -11.6}, {"compound": "O=c1oc2ccccc2c(O)c1C(c1ccccc1O)c1c(O)c2ccccc2oc1=O", "largest response in the series, negative = inhibition": 9.81}, {"compound": "CC(=O)c1c(O)c(C)c(O)c(Cc2c(O)c3c(c(C(=O)/C=C\\c4ccccc4)c2O)OC(C)(C)C=C3)c1O", "largest response in the series, negative = inhibition": -29.6}, {"compound": "CCCCCCN=C(CC)c1c(O)n(CCCC)c(=O)[nH]c1=O", "largest response in the series, negative = inhibition": -9.2}, {"compound": "CCCCCCCCc1[se]c2ccccc2c1Br", "largest response in the series, negative = inhibition": 14.5}, {"compound": "CCN1C[C@]2(C)CC[C@H](O)[C@@]34[C@@H]5CC6[C@@H](OC)C[C@@](O)([C@@H]5[C@@H]6O)[C@H](C[C@@H]23)[C@H]14", "largest response in the series, negative = inhibition": 12.6}, {"compound": "CN(C)CC1CCCCC1=O", "note": "(stereo not given)", "largest response in the series, negative = inhibition": 9.1}, {"compound": "COC(=O)c1ccc2[se]c(CC3CCCCC3)c(I)c2c1", "largest response in the series, negative = inhibition": -1.34}, {"compound": "O=C1NC(=O)C(C/C=C/c2ccccc2)C(=O)N1", "Potency": "70.8 µM (active)"}, {"compound": "CNC(=S)N/N=C1\\C2CN3CCN(C2)CC1(c1ccccc1)C3", "largest response in the series, negative = inhibition": -18}, {"compound": "COc1ccc(C2N3CC(C)(C)CN23)cc1", "note": "(stereo not given)", "largest response in the series, negative = inhibition": 0.855}, {"compound": "CN(C)P(=S)(Nc1ccccc1)C(Cl)(Cl)Cl", "note": "(stereo not given)", "largest response in the series, negative = inhibition": 10.7}, {"compound": "c1cc2c(cc1CCNC1CCCCCC1)OCO2", "largest response in the series, negative = inhibition": -0.383}]}]}
